# Experimental data as given in the supplement of paper PMC8773631.
# Structures can show the parent of a compound that is named as a salt. ± gives the uncertainty stated by the source.
# Test system: NCC-MFS5-C1
# Assay: cell viability relative to DMSO control; higher = less growth inhibition
# Details: 10 µM; treatment time: 3 days
# Protocol: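 NCC-MFS5-C1 myxofibrosarcoma cells (1x10^4 per well, 384-well) were treated on day 2 with 10 µM of each drug. On day 5, viability was read by CCK-8 absorbance at 450 nm and normalised to the DMSO control (%), n = 2.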
row,Structure (SMILES),cell viability
1,O=C(c1ccc(OCCN2CCCCC2)cc1)c1c(-c2ccc(O)cc2)sc2cc(O)ccc12 [Raloxifene HCl],85 ± 1%
2,Nc1cccc2c1C(=O)N(C1CCC(=O)NC1=O)C2=O (stereo not given) [Pomalidomide],97.7 ± 6.4%
3,Cc1c2oc3c(C)ccc(C(=O)N[C@@H]4C(=O)N[C@H](C(C)C)C(=O)N5CCC[C@H]5C(=O)N(C)CC(=O)N(C)[C@@H](C(C)C)C(=O)O[C@@H]4C)c3nc-2c(C(=O)N[C@@H]2C(=O)N[C@H](C(C)C)C(=O)N3CCC[C@H]3C(=O)N(C)CC(=O)N(C)[C@@H](C(C)C)C(=O)O[C@@H]2C)c(N)c1=O [Actinomycin D],40.2 ± 2.1%
4,Cc1ccc(NC(=O)c2ccc(CN3CCN(C)CC3)cc2)cc1Nc1nccc(-c2cccnc2)n1 [Imatinib (STI571)],72.9 ± 3.3%
5,C[C@H](NC(=O)Cc1cc(F)cc(F)c1)C(=O)N[C@H](C(=O)OC(C)(C)C)c1ccccc1,108 ± 11%
6,CNC[C@H](O)c1ccc(O)c(O)c1 [Epinephrine Bitartrate],106 ± 5.9%
7,COc1ccc2[nH]c([S@@+]([O-])Cc3ncc(C)c(OC)c3C)nc2c1 [Esomeprazole Sodium],74.6 ± 1.4%
8,O=C(O)C(=O)O.[NH-][C@@H]1CCCC[C@H]1[NH-].[Pt+2] [Oxaliplatin],72.7 ± 2.5%
9,C=CC(=O)Nc1cc2c(Nc3ccc(F)c(Cl)c3)ncnc2cc1OCCCN1CCOCC1 [Canertinib(CI-1033)],84.2 ± 5%
10,C/C(=C\c1csc(C)n1)[C@@H]1C[C@@H]2O[C@]2(C)CCC[C@H](C)[C@H](O)[C@@H](C)C(=O)C(C)(C)[C@@H](O)CC(=O)N1,51.24 ± 0.45%
11,Nc1ncn([C@@H]2O[C@H](CO)[C@@H](O)[C@H]2O)c(=O)n1 [Azacitidine],104 ± 13%
12,S=c1[nH]cnc2nc[nH]c12 [Mercaptopurine (6-MP)],93.5 ± 3%
13,Nc1nc2[nH]cnc2c(=S)[nH]1 [Thioguanine],90.3 ± 0.61%
14,CC[C@H]1OC(=O)[C@H](C)[C@@H](O[C@H]2C[C@@](C)(OC)[C@@H](O)[C@H](C)O2)[C@H](C)[C@@H](O[C@@H]2O[C@H](C)C[C@H](N(C)C)[C@H]2O)[C@](C)(O)C[C@@H](C)CN(C)[C@H](C)[C@@H](O)[C@]1(C)O [Azithromycin],69.4 ± 0.75%
15,NCC(=O)CCC(=O)O [5-Aminolevulinic acid HCl],85.7 ± 2.2%
16,O=C(/C=C/c1cccc(S(=O)(=O)Nc2ccccc2)c1)NO [Belinostat (PXD101)],26.9 ± 0.53%
17,COc1cc2nccc(Oc3ccc(NC(=O)Nc4cc(C)on4)c(Cl)c3)c2cc1OC [Tivozanib (AV-951)],59.7 ± 2.6%
18,O=C(c1cc(Cc2n[nH]c(=O)c3ccccc23)ccc1F)N1CCN(C(=O)C2CC2)CC1,78 ± 9.1%

row,Structure (SMILES),cell viability
1,CCOC(=O)[C@H](CCc1ccccc1)N[C@H]1CS[C@H](c2cccs2)CN(CC(=O)O)C1=O [Temocapril HCl],86 ± 1.2%
2,C[C@]12CC[C@@H]3c4ccc(O)cc4C[C@@H](CCCCCCCCC[S+]([O-])CCCC(F)(F)C(F)(F)F)[C@H]3[C@@H]1CC[C@@H]2O (stereo not given in full) [Fulvestrant],74.38 ± 0.27%
3,CCCCCOC(=O)Nc1nc(=O)n([C@@H]2O[C@H](C)[C@@H](O)[C@H]2O)cc1F [Capecitabine],72.9 ± 5.9%
4,CC(=O)[C@]1(O)Cc2c(O)c3c(c(O)c2[C@@H](O[C@H]2C[C@H](N)[C@H](O)[C@H](C)O2)C1)C(=O)c1ccccc1C3=O [Idarubicin HCl],0.409 ± 0.53%
5,FC(F)(F)c1ccc(CNc2ccc(Cc3c[nH]c4ncc(Cl)cc34)cn2)cn1 [Pexidartinib (PLX3397)],72.5 ± 5.8%
6,CCc1c2c(nc3ccc(OC(=O)N4CCC(N5CCCCC5)CC4)cc13)-c1cc3c(c(=O)n1C2)COC(=O)[C@]3(O)CC [Irinotecan HCl Trihydrate],64.1 ± 2.3%
7,C=C1c2cccc(O)c2C(O)=C2C(=O)[C@]3(O)C(O)=C(C(N)=O)C(=O)[C@@H](N(C)C)[C@@H]3[C@@H](O)[C@H]12 [Methacycline HCl],92.3 ± 5.3%
8,C#CCC(Cc1cnc2nc(N)nc(N)c2n1)c1ccc(C(=O)N[C@@H](CCC(=O)O)C(=O)O)cc1 (stereo not given in full) [Pralatrexate],85 ± 4.1%
9,CC[C@]1(O)C[C@H]2CN(CCc3c([nH]c4ccccc34)[C@@](C(=O)OC)(c3cc4c(cc3OC)N(C=O)[C@H]3[C@@](O)(C(=O)OC)[C@H](OC(C)=O)[C@]5(CC)C=CCN6CC[C@]43[C@@H]65)C2)C1 [Vincristine],29.8 ± 4.2%
10,C[C@]1(O)C[C@@H](c2nc(-c3ccc4ccc(-c5ccccc5)nc4c3)c3c(N)nccn32)C1 [Linsitinib (OSI-906)],57 ± 0.57%
11,O=C1c2c(O)ccc(O)c2C(=O)c2c(NCCNCCO)ccc(NCCNCCO)c21 [Mitoxantrone 2HCl],-0.766 ± 0.85%
12,Nc1ccn([C@@H]2O[C@H](CO)[C@@H](O)[C@@H]2O)c(=O)n1 [Cytosine β-D-arabinofuranoside hydrochloride],118 ± 20%
13,COc1ccc(C2=N[C@@H](c3ccc(Cl)cc3)[C@@H](c3ccc(Cl)cc3)N2C(=O)N2CCNC(=O)C2)c(OC(C)C)c1 [Nutlin-3],88.6 ± 1.8%
14,Clc1ccc(Nc2nnc(Cc3ccncc3)c3ccccc23)cc1 [Vatalanib (PTK787) 2HCl],59.1 ± 0.89%
15,CC(C)(C#N)c1cc(Cn2cncn2)cc(C(C)(C)C#N)c1 [Anastrozole],83.5 ± 5.1%
16,CS(=O)(=O)OCCCCOS(C)(=O)=O [Busulfan],83.3%
17,Nc1ncn([C@H]2C[C@H](O)[C@@H](CO)O2)c(=O)n1 [Decitabine],134 ± 7.4%
